Laboratory results: PubChem BioAssay AID1159506 (National Center for Advancing Translational Sciences (NCATS), 2015)
Whole data set: some 59,000 sequences, median the read-out near -0.00055, cut for the lowest 2% near -2. Shown is part of a subset that was picked to be rich in the lowest values.

Test: Identification of proteins required for the processing of the EWS-FLI1 nascent transcript;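 note: robust z of luciferase light less the median z of siRNAs with the same seed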
Conditions: TC32 Ewing sarcoma NR0B1-luc vs CMV-luc (EWS-FLI1 target promoter against control promoter), 48 h; screened at 20 nM (by protocol)
Description: Ewing sarcoma (ES) cells depend on the EWS-FLI1 fusion transcription factor for cell survival. Using an assay of EWS-FLI1 activity and genome-wide siRNA screening we have identified proteins required for the processing of the EWS-FLI1 nascent transcript. Parallel genome-wide siRNA-mediated RNAi screens were conducted in Ewing sarcoma TC32 cell lines expressing a luciferase (luc) reporter protein driven by either the promoter of the EWS-FLI1 target gene NR0B1 (TC32-NR0B1-luc) or the CMV promoter (TC32-CMV-luc). Luciferase activity was assessed 48 hours post siRNA-transfection.
Twenty microl of serum-free media containing Lipofectamine RNAiMax (0.05 microl) was added to wells containing siRNA (0.8 pmol). Lipid and siRNA were allowed to complex for 45 min at ambient temperature before addition of 600 cells in RPMI-1640, 20% FBS to yield final transfection mixtures containing 20 nM siRNA in RPMI-1640, 10% FBS. Luciferase expression was measured using OneGlo (Promega, Madison, WI). The genome-wide screening campaign was conducted using Ambion's human genome library version 4.1 (Ambion, Austin TX). This library targets approximately 21000 human genes, three siRNAs per gene. Each siRNA is arrayed in an individual well of a 384-well plate. Parallel transfections were conducted in TC32-NR0B1-luc and TC32-CMV-luc cell lines and luciferase expression (OneGlo, Promega) was assayed 48 h later on a PerkinElmer Envision 2104 Multilabel plate reader (PerkinElmer, Waltham, MA). Qiagen's AllStars Negative control was incorporated on all screening plates for normalization (16 wells per plate). Qiagen, Germantown, MDsiGL4 was incorporated as a positive transfection control (16 wells per plate) on all plates. […] The raw luciferase data for the NR0B1- and CMV-luc screens were normalized and z-score-MAD transformed using standard methods (Chung et al., 2008). The miRNA-like seed sequence of every siRNA was determined and the median z-score for all siRNA sequences with the same seed sequence was calculated. This z-score was subtracted from the z-score associated with each siRNA with that seed sequence to generate a seed-adjusted z-score value (Z) that was used when the results for the three siRNAs corresponding to each gene were compared (Marine et al., 2012)

Row | Sequence | seed-corrected z-score
1 | UGUGCCUUUCUGACGAUGG against SBK2 | 0.535
2 | UACUAGGUACGAACCGUCC against PPTC7 | -0.527
3 | UUGAGGGCAGAAGUACACU against FAM231D | -0.76
4 | UUCUAAACAACUCUUGGAC against RPUSD4 | -0.962
5 | AUAGGAGAUCGCAUCGCCC against CACFD1 | -0.00387
6 | UCGUGUAAAACAACAUGCG against AGMO | -0.652
7 | UGACUAAGAACUGUAUCCC against CC2D2B | -2.16
8 | UGGGAGCAAAGCAUAGUCG against PNMA3 | -1.88
9 | UGAGUCAAAUGUUCUUUGG against KLF16 | 0.422
10 | UGCUGCAAGAGGUUAUUCC against HAS1 | 0.441
11 | UUUGAUAUGAUGUUCCACC against DDX50 | -0.378
12 | UACUGAUUGAGUGCCCUGC against FGGY | -5.78
13 | UCCAUGUUGUCGAUCAUCU against RGS9BP | -2.21
14 | UAUAACUUGUCGGAAACGC against NPIPB3 | 0.406
15 | UCUGCUGUCCUGUAAGUCG against AMACR | 0.214
16 | AUACCUGCAGUGAACAUUU against ECH1 | -3.28
17 | AAUCGGAUUUUGUUGAGUC against SOWAHC | -0.193
18 | UGUUGACAAACCAUCUUUC against PDPN | 0.381
19 | UCUACCAACAGCAAGAUAC against PLEKHG4B | -0.565
20 | UCACGGUCAUCAUCUAGGG against FOPNL | -2.56
21 | UAAAUAGCAAAUUGCAUAC against DNAJB3 | 1.32
22 | UUUGAUGAAGGGUACGUGG against KIF11 | -2.31
23 | UCACUUAGCAUGGGUAUUG against TMOD4 | -0.648

Row | Sequence | seed-corrected z-score
24 | AUCUGGUUGCUUUUUAUCC against FAM60A | -3.49
25 | UUUGAUUCCAUGUAGCUGU against MTCP1 | 0.871
26 | UCUGAGAUAACAGUUCCUG against LOC644681 | -0.647
27 | UAUUAUCAAUGGUCCAGGG against AAGAB | 0.496
28 | AAAAGACCAAAGCCCAUGU against RPLP1 | -2.92
29 | UCUCGAUUGAGGGUGGUUG against FLRT3 | 0.383
30 | UUAGCUGUGAGUGCUUUCC against TNFRSF11A | -2.35
31 | UCAGGUUCUUCCGUAGCUG against PHF21A | -0.312
32 | UUUAUGCUGAGUCCCAUAG against APBB1IP | -2.98
33 | UGAGCAUUUAUUGUGAGUG against OR2T6 | -0.244
34 | UUAGCAUCUGCAGCAUUCU against RBMY2DP | -0.255
35 | UUGUAUCCAAAGAUGAUUC against PLXDC2 | -0.0677
36 | UGGACUCCUACAUUACUGC against EFCAB13 | 0.0128
37 | AGUUGUAGAAGAACGAAUC against PSMD2 | -3.28
38 | UUACUGUGCUGUCUAGACC against TMEM79 | 1.12
39 | UUGCUUAACUACUCUGUGC against C9orf106 | -11.2
40 | ACUGAGCUCAUUCUUGUCC against HSF1 | -0.661
41 | UAGAUGCUCAGGGAUCACC against AS3MT | 1.06
42 | AUCUGUCUGAGUGCAAAUC against HIPK1 | -0.0595
43 | UGCAGUACCAGGUUCAGGG against DOK1 | 0.361
44 | UACUCUGUUAGGAAGACCG against TECR | 0.271
45 | UUGCUAUUCCUCCUGGUAG against IRF2BP2 | -0.0854
46 | UUGGGAAGCAGGUGCAUGC against LAIR1 | -2.03

Row | Sequence | seed-corrected z-score
47 | UUCACUGAUCUGAAAGUUG against NAA10 | 0.839
48 | UCAGGUGCAAAGCUACUGG against PARK2 | -2.4
49 | UACGUAGUCGUCAUCAUCU against FAM83G | -0.453
50 | UGAAGUACACCUUAAAGCC against SCN4A | 0.557
51 | UAGGGUCAUCGAGAGGUUC against MAML3 | -2.49
52 | UCUCUUCAGAGCGUGCACC against ANKRD54 | -0.161
53 | UAGGGUGAGAAUAGACAGG against PEX11B | 0.764
54 | UUUGGUAACCUCUAGGUGC against RUFY2 | 0.0818
55 | UAAGUUGCACUUUCCAUUC against ZNF266 | -3.46
56 | UGAGUGCUUACUGGUUUGC against C9orf47 | -3.58
57 | UCAGUUGUUACGCAAGGUG against PI16 | -0.652
58 | UGUCGAAACAGGAGGCGCU against ZNF579 | -1.11
59 | AUUUUGUCACUGGAAAGGC against OIP5 | 0.784
60 | AGCAGUAUAAAACAGGAGC against TIPARP | 0.177
61 | UAACAGCGAAUUCCAAGGC against ZBTB12 | -2.07
62 | UCCAUAGCAGGAUUAUUGC against ACSL4 | -4.37
63 | CAAGUGGAUCGAGCUUGCG against RPL29P12 | 0.225
64 | AACCUGUAUGCAUCAACUG against BMS1P11 | 2.32
65 | UCCCGGGACAGCAUGUAGU against USP17L9P | 0.146
66 | UACACGUACGGGAUAUUUG against HTR3A | -0.067
67 | GCCGCGUACUUGUUGUUGC against IGLL1 | 0.951
68 | UAUAUGACACCUGCUGUGG against NGFR | -1.33
69 | AGUUCACUAAGUCAAUAGC against TMEM44 | -1.14

Row | Sequence | seed-corrected z-score
70 | UAAUGUACUUGAUCGCAGC against ASCL3 | -1.12
71 | UUUGGAUGUACGUGUAUAC against DYRK4 | 0.282
72 | UUUGCGACAAAACAGUUUG against DEPTOR | 0.125
73 | UUGGGUACCUCAGUCCACG against SNRPD2P1 | -5.01
74 | AAUGUAUCUAAGCAACUUC against DDIAS | -0.473
75 | UUUGUAGCAGGUACAGGCC against EPPK1 | -0.0968
76 | UCUGUGUAGCUCGGACACC against OR7E24 | -0.966
77 | AUCUGCAUAAUCCUUGUUG against COG2 | -2.77
78 | AAAGAUAUCAGGCACCCAG against GABRR3 | 0.633
79 | UUCUUUAUUCCUUGAGCUG against OR10A4 | -3.24
80 | AACUUCUUCAAGGUAAUUG against PJA1 | 0.88
81 | UAUACGAUAAUGAAAUUCC against SPINK13 | 0.358
82 | UCUUGCAACAGAGCCCUGA against TESK1 | -0.681
83 | UGUCAGUAUAGCACAGAUC against EFTUD2 | -2.05
84 | ACAACUAUGAUUUUAAGGC against ACSL1 | 0.252
85 | UCUGUAGUCAGUUUGGUUG against LDB1 | -0.7
86 | AAUGCGACGAGACAAGAUG against WASF2 | 0.812
87 | UAUUGUUAAGGACUUUAAC against DNAJB6 | 0.648
88 | UAUAGGUCAGGCAACCUUG against ATP11AUN | -0.763
89 | UGCUCUUUUGCUUACGUGG against GAB1 | -1.74
90 | UAUAUCAAAAUCCACUCGC against NDUFAF6 | 1.27
91 | UAAGGAAGUAGUCUCGUUU against TUBGCP6 | 0.26
92 | UUGGUUAACUGGUCAAUCC against SLC40A1 | -0.655

Row | Sequence | seed-corrected z-score
93 | UUCUUGGUGUUGUAGAAGG against AGPAT2 | 0.219
94 | UUUGUUCCAGGGAUGUACU against CYCS | 0.577
95 | UACUUGACGAUGUUGCGCG against ADGRL1 | -0.114
96 | AAACUUAUACUUCUGGUAC against VBP1 | -0.149
97 | UUUGUGCUGCUUGUUCUCG against ADCK3 | -1
98 | AUACCGAAAACCUUCGCCC against ABCA3 | 0.623
99 | AUACAUGUCAGCUGAGUAG against POU2AF1 | -0.413
100 | UAGCUUCGAAUAAACAUCC against FAM3D | -4.22
101 | UAGACUAACAUUGACUUAG against LOC150519 | 0.00864
102 | UUCGAACUAAGGCACGAGC against ABCB5 | -0.392
103 | AUCUUUACAAAUACCCUGC against BCL11A | -0.136
104 | UAGCUGUGAACAGUACCCG against MPL | -2.07
105 | UUCCGGGCAGCAAUAAUGG against PGM5 | -0.0662
106 | UCUGGAUGGAGGUUUGUUC against SLC38A10 | 1.34
107 | UUGGGCAUAAUGGAAGCUG against EIF2B2 | -1.39
108 | AAAGUUGCAGUUGGUCUCC against ZACN | -3.49
109 | ACUGUUAUUCUUACGCUGG against CUL3 | -0.643
110 | AAGGCAACAGUGUCCCAUG against SMIM22 | -1.28
111 | UUCCUUCUCAGGAUAGUGG against IYD | 0.306
112 | UUCAUUAUCGAUUUUUGCC against CYB5R2 | -0.288
113 | UUUGUUAGUCAGGUAUUCC against CCDC121 | 2.03
114 | UGACGUGACAAGCUGAAUG against ALYREF | -0.554
115 | UUUACAGCUGAUGAUAUGG against RWDD4 | -0.249

Row | Sequence | seed-corrected z-score
116 | UUCUUGAAAUCCAACCACC against ACSM6 | 0.592
117 | AUCUGAGUGGAAAAAGUCC against AHNAK2 | 0.0875
118 | AUAGUUAUUCUUGUCGGGC against HVCN1 | -0.696
119 | UUUGGUGCUUAGUUUGUUC against LOC642262 | -2.38
120 | AGUCUGAAUACCAUCCUUC against GATA1 | -0.386
121 | UCUGGUUCUUGUGCUCUUC against INO80B | -2.05
122 | UUGGUAGUAGAUCAUAUGC against STXBP3 | -0.0771
123 | UAAUGCGAUACAACUCGAC against COX4I1 | 1.65
124 | UACGAUAUCAGCAUUGCAG against CNOT6 | 0.29
125 | UCGCGGAUCUCCUUUGUGG against HMGN2P18 | -0.51
126 | UGCGAAUCUGCUAGGAUGC against GLTSCR1L | 0.0332
127 | UUUCAAUCCUGUAAGGGUC against CDC23 | 0.07
128 | ACAUCCUUAAGAAAUAUGG against PLEKHA2 | -0.563
129 | UCAUUUAGCUUUACCACCC against AHCYL1 | 0.0585
130 | AGGGUUGACAUGGAACUGC against FITM1 | 0.313
131 | UUAAUGAACACAAGCAUGU against RPL23AP14 | 0.756
132 | AAAUAGUUCUCAGUCAUUC against RBM38 | 0.473
133 | UUUGCGAAACUCCAAGUCC against LMNB1 | -0.159
